Results filed as inconclusive are left out. A call without a number means that no potency is given here. Calls of active or inactive are those of the source. Calls come from the whole dose curve; as a rule, active = well fitted inhibition curve with a large enough effect; inconclusive = small, poorly fitted or top-dose-only effect, or effect the other way; inactive = flat fitted curve, though single readings scatter.
Potency is the fitted concentration of half-maximal effect.

For the test, the target named is Pyruvate kinase (Leishmania mexicana) (UniProt Q27686). The experiment in a line: Confirmation Assay for Inhibitors of Leishmania Mexicana Pyruvate Kinase (LmPK): for Probe SAR. Conditions: purified LmPK, ATP generation, Kinase-Glo luminescence; series mostly up to 57.5 µM. The gist of the method: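 Coupled luminescent assay: ATP produced by LmPK (0.1 nM) from ADP (0.1 mM, ~10-fold below Km) and PEP (0.5 mM, at Km) after 1 h RT, detected with Kinase-Glo. Data scaled between no-enzyme and uninhibited controls.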
Sequence of Pyruvate kinase (Leishmania mexicana) (Q27686 whole entry, looked up): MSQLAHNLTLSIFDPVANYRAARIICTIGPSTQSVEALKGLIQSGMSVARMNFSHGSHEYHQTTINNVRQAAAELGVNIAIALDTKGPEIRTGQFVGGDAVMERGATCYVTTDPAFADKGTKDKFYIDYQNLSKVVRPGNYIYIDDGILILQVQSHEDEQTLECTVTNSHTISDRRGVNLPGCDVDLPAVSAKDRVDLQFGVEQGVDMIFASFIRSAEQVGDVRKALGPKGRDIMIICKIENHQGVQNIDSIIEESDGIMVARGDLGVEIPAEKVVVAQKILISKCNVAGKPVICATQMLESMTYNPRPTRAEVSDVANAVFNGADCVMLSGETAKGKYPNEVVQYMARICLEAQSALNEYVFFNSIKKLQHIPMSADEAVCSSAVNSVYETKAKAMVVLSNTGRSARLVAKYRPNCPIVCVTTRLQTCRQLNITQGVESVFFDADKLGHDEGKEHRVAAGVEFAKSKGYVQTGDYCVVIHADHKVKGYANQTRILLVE
For the compound `COc1ccc(-c2nc3cccc(C)n3c2Nc2ccc(C)cc2)cc1`, the Potency entry is “inactive”.
As for `Nc1ccc2c(c1)S(=O)(=O)NC2=O`, the Potency entry is “inactive”.
To `O=C1CCc2cc(S(=O)(=O)NCc3ccccc3)ccc2N1` belongs “inactive”; to `Cc1scc2c1C(=O)NS2(=O)=O`, “inactive”; to `O=C1c2ccccc2C(=O)N1c1cccc(O)c1`, “inactive”.
To `Cc1ccc(NS(=O)(=O)c2cc3c(cc2Cl)NC(=O)CO3)cc1C` belongs “inactive”.
For `Cc1ccc2nc(-c3cccs3)c(Nc3ccccc3)n2c1` the value was “inactive”; for `O=S1(=O)N=C(Sc2cccc3cccnc23)c2ccccc21`, 2.91 µM (active).
Consider `O=C1CCc2cc(S(=O)(=O)Nc3cccc(-c4ccccc4)c3)ccc2N1`, for which the Potency result was “inactive”.
To `O=C1CCc2cc(S(=O)(=O)Nc3ccc(F)cc3)ccc2N1` belongs “inactive”; to `O=C1c2ccccc2C(=O)N1c1cccc2cccnc12`, “inactive”.
To `Cc1ccc(NS(=O)(=O)c2ccc3c(c2)CCC(=O)N3)cc1` belongs “inactive”; to `Cc1ccc(NS(=O)(=O)c2ccc3c(c2)n(C)c(=O)n3C)cc1C`, “inactive”.
To `CC(=O)N1CCc2cc(S(=O)(=O)Nc3ccc(C)c(C)c3)ccc21` belongs “inactive”.
`O=C1c2ccccc2C(=O)N1c1cc(=O)c2ccccc2[nH]1`: the Potency was 3.26 µM (active).
For `O=S1(=O)N=C(Oc2ccc(C(F)(F)F)cc2)c2ccccc21` the value was 3.66 µM (active); for `COc1cccc(N2C(=O)c3ccccc3C2=O)n1`, “inactive”; for `Cc1cc(N2C(=O)c3ccccc3C2=O)n[nH]1`, “inactive”.
As for `CCNc1cccc(S(=O)(=O)N2CCN(S(=O)(=O)c3ccc4c(c3)OCCO4)CC2)c1`, the Potency entry is “inactive”.
With `O=S1(=O)N=C(Sc2cc(C(F)(F)F)cc(C(F)(F)F)c2)c2ccccc21`, the Potency is 2.91 µM (active).
For `Cc1ccccc1NS(=O)(=O)c1ccc2c(c1)CCC(=O)N2` the value was “inactive”; for `Cc1ccc(-c2nc3cccc(C)n3c2Nc2ccc(F)cc2)o1`, “inactive”.
To `Cc1ccc(C)c(SC2=N[S+](=O)([O-])c3cc(C(=O)Nc4ccc5ncccc5c4)ccc32)c1` belongs “inactive”.
`Cc1cc(C)c2ccc(C3C(=O)c4ccc(O)cc4C3=O)nc2c1` (stereo not given): the Potency entry is “inactive”.
For `O=S1(=O)N=C(Oc2ccc(Br)cc2)c2ccccc21` the value was 2.91 µM (active); for `O=C1c2ccccc2C(=O)N1c1cccnc1`, “inactive”; for `CC(=O)Nc1ccc(OC2=NS(=O)(=O)c3ccccc32)cc1`, 4.11 µM (active).
As to `Cc1ccc(NS(=O)(=O)c2ccc3c(c2)oc(=O)n3C)cc1C`, the Potency result was “inactive”.
Consider `Cc1ccc2nc(-c3ccc(C)o3)c(NC3CCCC3)n2c1`, for which the Potency entry was “inactive”.
For `O=C1c2ccc3ccccc3c2C(=O)C1c1cc(=O)c2ccccc2[nH]1` (stereo not given) the value was “inactive”.

The values are drawn from PubChem BioAssay AID2561 (National Center for Advancing Translational Sciences (NCATS), 2010).
